Five compounds from PubChem BioAssay (NCI) can be followed below.

Compounds without any hit were thinned out: in the full panel of roughly 83,000, 20% have a hit.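 Percent growth is the endpoint: 0 to 100 indicates growth inhibition (40 means 60% inhibition), 0 means no net growth, and negative values indicate cell death.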 Values without a mark were called inactive. The source made the active and inactive calls. Rule for the calls: active = growth percent below 10; inactive = the rest.

The assay has as its system MDA-MB-468 breast. The experiment in a line: NCI-60 one-dose screen, 48 h (100 = growth as untreated, 0 = no growth, -100 = all killed). The following applies: 10 µM unless noted.
Regarding `CC(=O)O[C@H]1CC[C@@]2(C)[C@@H](CC[C@@H]3[C@@H]2CC[C@@]2(C)[C@H]3CC[C@]2(O)C(C)=O)C1`, the growth was 94.1%.

For `C=CCn1cc(-c2nc3ccccc3s2)c2cc(-c3ccc4c5c(cccc35)C(=O)N(CCN3CCNCC3)C4=O)ccc21`, the growth is 88.4%.

In the case of `S=C(NCc1ccccc1)NCc1ccccc1`, the growth was 101%.

For the compound `O=[N+]([O-])c1ccc(N/N=C\c2ccccc2[N+](=O)[O-])nc1`, the growth is 114%.

Consider `Cc1cc(N)c2ccccc2[n+]1CCCCCCCCCC[n+]1c(C)cc(N)c2ccccc21`, for which the growth is -55.7% (active).
